The source of these data is PubChem BioAssay AID431 (Sanford-Burnham Center for Chemical Genomics, 2006).

Among all 63,000 compounds or so, about 1,100 (1.7%) were called active.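 Rule for the calls: active = compounds whose percent cytotoxicity in the single-dose primary screen, scaled between solvent and toxic-drug controls, exceeds 50; inactive = the rest.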 The sample as a whole holds a higher share of actives than the screen did. Potency and affinity values are given separately.

This test in a line: viability loss of HPDE-C7K cells – cell-based, fluorescence, HTS, primary screen (AID 431).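 Note: 0% = DMSO solvent wells and 100% = doxorubicin-treated wells.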 The note with it: HPDE-C7K KRASV12 cells, Alamar Blue viability, 48 h; at 10 µM; active compounds read high. (In general: The colour change of resazurin is a common sign of viable cells or microbes.)
For `Cc1ccc(Nc2nc(N)nc(CN3CCN(Cc4ccc5c(c4)OCO5)CC3)n2)c(C)c1`, the cytotoxicity is -5.2% (inactive).

Take `CCCCn1c(C(C)NC(=O)CCC)nc2ccccc21` (stereo not given): the cytotoxicity was 2.5% (inactive).

For the compound `COc1ccccc1C(c1nnnn1CS(=O)(=O)c1ccc(C)cc1)N1CCSCC1` (stereo not given), the cytotoxicity was -16.2% (inactive).

Consider `Cc1ccc(NC(=O)CC2Nc3ccccc3NC2=O)cc1Cl` (stereo not given), for which the cytotoxicity is 51.6% (active).

`CCC(NC(=O)Nc1nccs1)(C(F)(F)F)C(F)(F)F`: the cytotoxicity was -11.8% (inactive).

Turning to `COc1ccc(-c2nnc(SCC(=O)Nc3sc4c(c3C#N)CCC4)n2CC2CCCO2)cc1` (stereo not given), the cytotoxicity was -1.4% (inactive).

For the compound `Cc1c(-c2nc(N)nc(Nc3ccccc3F)n2)oc2ccccc12`, the cytotoxicity is 14.6% (inactive).

Take `O=c1c2ccccc2nc(SCc2cc(F)cc3c2OCOC3)n1Cc1ccco1`: the cytotoxicity was -5.3% (inactive).

Take `C=C(C)COc1ccc(-c2[nH]ncc2-c2ccc(OC)c(OC)c2)c(O)c1`: the cytotoxicity was 4.1% (inactive).

Regarding `Cc1ccc(S(=O)(=O)Nc2ccc3c(c2)nc2n3CCN(Cc3ccccc3)C2)cc1`, the cytotoxicity is 6.9% (inactive).

Turning to `COC(=O)/C=C/S(=O)(=O)c1ccc(NC(C)=O)cc1`, the cytotoxicity was 58.8% (active).

Consider `C=CCn1c(SCC(=O)NCc2ccco2)nnc1-c1ccc2ccccc2n1`, for which the cytotoxicity is 16.6% (inactive).

Turning to `Cc1oc2cc(O)ccc2c(=O)c1-c1cnn(-c2ccccc2)c1`, the cytotoxicity was 22.6% (inactive).

Consider `O=C(c1ccco1)N1CCN(c2ncnc3c2[nH]c2ccc(Br)cc23)CC1`, for which the cytotoxicity is 10% (inactive).

Turning to `COc1ccc(-c2nnc(-c3cccs3)o2)cc1OC`, the cytotoxicity is 7.2% (inactive).

With `COc1ccc(NS(=O)(=O)c2cc(C)ccc2NC(=O)c2cc(C)oc2C)cc1`, the cytotoxicity is 69.4% (active).

For `COC(=O)c1ccc(-n2nnnc2SCC(=O)N2CCCCC2)cc1`, the cytotoxicity was -30.4% (inactive).

On to `N#CC1=C(N)OC2=C(C(=O)CCC2)C1c1ccc(OC(=O)N2CCOCC2)cc1` (stereo not given), for which the cytotoxicity was -4.6% (inactive).

Take `O/N=C(/Cc1ccccn1)c1ccccc1`: the cytotoxicity is -1.3% (inactive).

Consider `CN(C)C=C1C(=O)c2ccccc2C1=O`, for which the cytotoxicity is 48% (inactive).

Take `Cc1cc(C(=O)Oc2ccccc2C(=O)O)c(C)o1`: the cytotoxicity is -8% (inactive).

In the case of `Cc1cccn2c(=O)c3cc(C(=O)N4c5ccccc5CC4C)n(C)c3nc12` (stereo not given), the cytotoxicity is 77.7% (active).

In the case of `COC(=O)c1sc(NC(=O)C2CCCO2)c(C(=O)OC)c1C` (stereo not given), the cytotoxicity is 19.4% (inactive).

On to `O=C(Nc1ccccc1N1CCCC1)c1ccc(Br)o1`, for which the cytotoxicity is -3.3% (inactive).

Consider `O=C1N(CN2CCN(c3cccc(Cl)c3)CC2)c2ccccc2C12OCCCO2`, for which the cytotoxicity was 0% (inactive).

Turning to `O=C(c1cccs1)n1cc(C(=S)N2CCOCC2)c2ccccc21`, the cytotoxicity was 10% (inactive).

Regarding `COC(=O)c1ccc(-c2nc3ccc(C)cc3o2)cc1`, the cytotoxicity is 54.8% (active).

In the case of `CSc1nnc(-c2nnc(SC)n2-c2ccccc2)n1-c1ccccc1`, the cytotoxicity was -8.3% (inactive).

As for `Cc1ccc(/C=c2\sc3nc(-c4ccccc4Br)nn3c2=O)o1`, the cytotoxicity is 8.5% (inactive).

Regarding `COC(=O)C(NC(C)=O)(Nc1ccc(Br)cn1)C(F)(F)F` (stereo not given), the cytotoxicity was 2.3% (inactive).

With `CCOC(=O)N1CCC(NC(=O)Cn2cccc2C(=O)c2ccccc2)CC1`, the cytotoxicity is -6.2% (inactive).

Take `CCCNC(=O)Nc1cc(OCC)c(N2CCOCC2)cc1OCC`: the cytotoxicity is 2.8% (inactive).

In the case of `CCc1nc(SCC(=O)Nc2cc(C)on2)n[nH]1`, the cytotoxicity is -9.6% (inactive).

On to `Clc1ccccc1CN(Cc1ccccc1)c1ncnc2nc[nH]c12`, for which the cytotoxicity is 115% (active).

Regarding `COc1cccc(-c2nnn(CC(=O)NC3CCCC3)n2)c1OC`, the cytotoxicity was 3.1% (inactive).

In the case of `N#CCCC12CCCCC1=Nc1ccccc12` (stereo not given), the cytotoxicity is -11.5% (inactive).

In the case of `COc1ccc(CCNC(=O)COc2ccc(S(=O)(=O)N3CCOCC3)cc2)cc1`, the cytotoxicity is 8.2% (inactive).

For `Cc1cc(NC(=O)c2c(F)c(F)c(F)c(F)c2F)no1`, the cytotoxicity was -11.5% (inactive).

Turning to `Cc1cccc(NC(=O)Nc2ccc(C#N)cc2)n1`, the cytotoxicity was 12.8% (inactive).

As for `COc1ccc2cc(CN(Cc3ccco3)Cc3nnnn3C3CCCCC3)c(=O)[nH]c2c1`, the cytotoxicity was 22.4% (inactive).

Turning to `CC(C)CN(CC(C)C)S(=O)(=O)N1CCC(C(=O)NCCN2CCOCC2)CC1`, the cytotoxicity was -24.9% (inactive).

For `Cc1c(C(=O)OC2CCCC2)[nH]c2c1C(=O)CC(c1ccco1)C2` (stereo not given), the cytotoxicity was 53.7% (active).

As for `CCOC(=O)CC(=O)CSC1=C(C#N)C(c2ccccc2OC)CC(=O)N1` (stereo not given), the cytotoxicity was 70.2% (active).

Turning to `COc1ccc(OC)c(NC(=O)CN(c2ccc(C)cc2)S(=O)(=O)c2c(C)noc2C)c1`, the cytotoxicity was 1.7% (inactive).

`CCOc1ccccc1OCC(=O)Nc1ccc(S(=O)(=O)N(C)C)cc1`: the cytotoxicity was 3.1% (inactive).

Consider `Cc1ccc2cc(CN(C(=O)c3ccco3)c3ccccc3)c(=O)[nH]c2c1`, for which the cytotoxicity was -0.6% (inactive).

For the compound `COc1ccc(N(C(=O)c2cccc(OC)c2OC)C2C=CS(=O)(=O)C2)cc1` (stereo not given), the cytotoxicity is -2.9% (inactive).

As for `COCCOC(=O)C1=C(C)NC(SCC(=O)NC(C)(C)C)=C(C#N)C1c1ccco1` (stereo not given), the cytotoxicity is 2.3% (inactive).

As for `Cc1ccc(-n2c(Cc3cccn3C)nnc2SCC(=O)Nc2nnc(C)s2)cc1`, the cytotoxicity is -0.8% (inactive).

Turning to `CCCn1c(SCC(=O)NCC2CCCO2)nc2c1c(=O)n(C)c(=O)n2C` (stereo not given), the cytotoxicity is 2.7% (inactive).

For `CCN(CC)c1ccc(NC(=O)c2cccc(OC)c2)c(C)c1`, the cytotoxicity is 55.4% (active).

Turning to `CCCCn1nnnc1SCC(=O)Nc1ccc(C)cc1`, the cytotoxicity was -4.8% (inactive).

For `CCOc1c(Br)cc(CNc2ncn[nH]2)cc1OC`, the cytotoxicity was 2.8% (inactive).

For the compound `Cc1ccc(-c2nn(C)c(=O)c3ccccc23)cc1CNC(=O)CN1CCOCC1`, the cytotoxicity is 4.3% (inactive).

For the compound `Cc1cc(C)nc(SC2=CS(=O)(=O)c3ccccc32)n1`, the cytotoxicity was 2.9% (inactive).

Regarding `CCOc1ccc(C2=Nn3c(nnc3-c3ccccc3OC)SC2)cc1`, the cytotoxicity is 66.6% (active).

With `COc1ccc2c(c1)sc1nc(-c3ccccc3)cn12`, the cytotoxicity is 53.3% (active).

`Cc1ccc(Cn2c(=N)c(C(=O)NCc3ccco3)cc3c(=O)n4ccccc4nc32)cc1`: the cytotoxicity is -6.4% (inactive).

On to `Cc1ccc(-n2nnnc2SCC(=O)Nc2c(C)n(C)n(-c3ccccc3)c2=O)cc1`, for which the cytotoxicity is -3.4% (inactive).

With `COc1ccc2c(c1)c(=O)c(Br)c(C)n2Cc1ccccc1`, the cytotoxicity was 0.5% (inactive).

With `C=CCOc1ccccc1CNn1nnnc1N`, the cytotoxicity is -4.5% (inactive).

On to `CCOC(=O)c1c(CN2CCN(C)CC2)n(C)c2cc(Br)c(OC)cc12`, for which the cytotoxicity is -8.5% (inactive).

`O=S(=O)(c1ccccc1)c1nc(-c2ccco2)oc1NCc1cccnc1`: the cytotoxicity was 14.5% (inactive).

Turning to `CCOC(=O)CSC1=C(C#N)C(c2ccc(C)o2)CC(=O)N1` (stereo not given), the cytotoxicity was 67.9% (active).

With `C=CCn1c(Cc2csc(N)n2)nnc1SCc1ccc(C(=O)OC)cc1`, the cytotoxicity is -10.3% (inactive).
